# Where a name gives a salt, the structure may show the parent alone.
# Experiments:
# Assay in all cases: lowest phenotypically active concentration; higher = less potent
# Conditions in all cases: treatment time: 24 h
# [1] = tested on: A549-CANX-COX4
# Outline: (§1)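 Live-cell features were measured per well and normalised to solvent control wells after fifteen gene-edited A549, HepG2 and WPMY1 reporter lines had been treated for 24 h at 0.3, 1, 3 or 9 µM in four wells each. A condition was deviating when ≥3 of 4 wells sat beyond the 95th percentile of control Euclidean distances. It was reproducible when the median replicate Pearson correlation exceeded the 95th percentile of non-replicates. Phenotypic activity demanded both.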
# [2] = tested on: A549-TP53BP1-CLTA
# Outline: as §1
# [3] = tested on: HepG2-ACTB-RAB5A
# Outline: as §1
# [4] = tested on: HepG2-TP53BP1-CLTA
# Outline: as §1
# [5] = tested on: WPMY1-ACTB-RAB5A
# Outline: as §1
# [6] = tested on: WPMY1-CANX-COX4
# Outline: as §1
# [7] = tested on: WPMY1-TUBA1B-RELA
# Outline: as §1
# [8] = tested on: A549-GM130-SQSTM1
# Outline: as §1
# [9] = tested on: A549-TUBA1B-RELA
# Outline: as §1
# [10] = tested on: A549-ACTB-RAB5A
# Outline: as §1
structure (smiles),measurement,setting,value
C[C@@H]1C[C@@H]([C@H](O)CC2CC(=O)NC(=O)C2)C(=O)[C@@H](C)C1 [Cycloheximide],lowest phenotypically active concentration,[1],≤ 0.3 µM
same,lowest phenotypically active concentration,[2],≤ 0.3 µM
same,lowest phenotypically active concentration,[3],≤ 0.3 µM
same,lowest phenotypically active concentration,[4],3 µM
same,lowest phenotypically active concentration,[5],1 µM
same,lowest phenotypically active concentration,[6],≤ 0.3 µM
same,lowest phenotypically active concentration,[7],≤ 0.3 µM
C=C1C/C(=C\C)C(=O)O[C@@H]2CCN3CC=C(COC(=O)[C@]1(C)O)[C@H]23 [Seneciphylline],lowest phenotypically active concentration,[4],9 µM
"Cc1c(C(=O)c2cccc3ccccc23)c2cccc3c2n1[C@H](CN1CCOCC1)CO3 [WIN 55,212-2 mesylate]",lowest phenotypically active concentration,[8],9 µM
same,lowest phenotypically active concentration,[5],9 µM
same,lowest phenotypically active concentration,[6],9 µM
COc1cc2c(cc1O)C[C@H]1c3c(cc(O)c(OC)c3-2)CCN1C [Boldine],lowest phenotypically active concentration,[8],9 µM
same,lowest phenotypically active concentration,[9],9 µM
same,lowest phenotypically active concentration,[3],9 µM
O=C1C=C2C=C[C@@H]3C[C@@]2(O1)[C@H]1CCCCN31 [Securinine],lowest phenotypically active concentration,[7],9 µM
C=C(C)[C@H]1Cc2c(ccc3c2O[C@@H]2COc4cc(OC)c(OC)cc4[C@@H]2C3=O)O1 [Rotenone],lowest phenotypically active concentration,[1],≤ 0.3 µM
same,lowest phenotypically active concentration,[2],≤ 0.3 µM
same,lowest phenotypically active concentration,[3],≤ 0.3 µM
same,lowest phenotypically active concentration,[4],≤ 0.3 µM
same,lowest phenotypically active concentration,[5],≤ 0.3 µM
same,lowest phenotypically active concentration,[6],1 µM
same,lowest phenotypically active concentration,[7],1 µM
CN1C(=O)CN=C(c2ccccc2)c2cc(Cl)ccc21 [diazepam],lowest phenotypically active concentration,[3],9 µM
C[C@H]1CCCC=C[C@@H]2C[C@H](O)C[C@H]2[C@H](O)C=CC(=O)O1 [brefeldin-a],lowest phenotypically active concentration,[1],≤ 0.3 µM
same,lowest phenotypically active concentration,[2],≤ 0.3 µM
same,lowest phenotypically active concentration,[3],≤ 0.3 µM
same,lowest phenotypically active concentration,[4],≤ 0.3 µM
same,lowest phenotypically active concentration,[5],≤ 0.3 µM
same,lowest phenotypically active concentration,[6],≤ 0.3 µM
same,lowest phenotypically active concentration,[7],≤ 0.3 µM
O=C1NC(=S)N(c2cccc(Br)c2)C(=O)/C1=C/c1ccco1,lowest phenotypically active concentration,[9],9 µM
same,lowest phenotypically active concentration,[5],3 µM
same,lowest phenotypically active concentration,[6],9 µM
same,lowest phenotypically active concentration,[7],9 µM
CC(C)C[C@H]1C(=O)N2CCC[C@H]2[C@]2(O)O[C@](NC(=O)[C@@H]3C=C4c5cccc6[nH]c(Br)c(c56)C[C@H]4N(C)C3)(C(C)C)C(=O)N12 [bromocriptine],lowest phenotypically active concentration,[2],9 µM
same,lowest phenotypically active concentration,[3],9 µM
same,lowest phenotypically active concentration,[4],9 µM
C[C@H](N)Cc1ccccc1 [dextroamphetamine],lowest phenotypically active concentration,[10],3 µM
same,lowest phenotypically active concentration,[8],3 µM
same,lowest phenotypically active concentration,[9],3 µM
C[C@@H](CO)NC(=O)[C@@H]1C=C2c3cccc4[nH]cc(c34)C[C@H]2N(C)C1 [Ergobasine],lowest phenotypically active concentration,[8],9 µM
same,lowest phenotypically active concentration,[2],9 µM
same,lowest phenotypically active concentration,[6],9 µM
C[C@H]1C(=O)O[C@@H]2CCN3CC=C(COC(=O)[C@](C)(O)[C@]1(C)O)[C@H]23 [Monocrotaline],lowest phenotypically active concentration,[9],3 µM
C[C@]12CC[C@H](O)C[C@H]1CC[C@@H]1[C@@H]2CC[C@]2(C)[C@@H](C3=CC(=O)OC3)CC[C@]12O [Digitoxigenin],lowest phenotypically active concentration,[1],≤ 0.3 µM
same,lowest phenotypically active concentration,[2],≤ 0.3 µM
same,lowest phenotypically active concentration,[3],≤ 0.3 µM
same,lowest phenotypically active concentration,[4],1 µM
same,lowest phenotypically active concentration,[5],≤ 0.3 µM
same,lowest phenotypically active concentration,[6],≤ 0.3 µM
same,lowest phenotypically active concentration,[7],≤ 0.3 µM
Cc1sc2c(c1C)C(c1ccc(Cl)cc1)=N[C@H](CC(=O)OC(C)(C)C)c1nnc(C)n1-2,lowest phenotypically active concentration,[3],9 µM
same,lowest phenotypically active concentration,[7],9 µM
C[C@H]1CC[C@@H]2N(C1)C[C@H]1[C@@H]3C[C@H]4[C@@H](CC(=O)[C@H]5C[C@@H](O)CC[C@@]54C)[C@@H]3CC[C@H]1[C@]2(C)O [Imperialine],lowest phenotypically active concentration,[5],≤ 0.3 µM
same,lowest phenotypically active concentration,[6],≤ 0.3 µM
CC[C@@H](C)C(=O)O[C@H]1[C@H](O)[C@H]2[C@@H](CN3C[C@@H](C)CC[C@H]3[C@@]2(C)O)C2C[C@]34O[C@]5(O)[C@@H](OC(=O)[C@](C)(O)CC)CC[C@@]3(C)[C@@H]5[C@@H](OC(C)=O)[C@@H](OC(C)=O)[C@H]4[C@@]21O (some centres not stated) [Protoveratrine A],lowest phenotypically active concentration,[8],3 µM
N[C@@H]1C[C@H]1c1cc(F)cc(F)c1OCc1ccccc1,lowest phenotypically active concentration,[5],9 µM
